One may read the AC50 as the midpoint of the concentration-response curve, whichever way the signal moves.

“And” between values parts separate entries of the source, which are not always exact repeats. Equal entries are not always repeated. The source holds several records for some structures; these can differ, active in one and inactive in another. The source made the active and inactive calls. Rule for the calls: active = hit-call score of the fitted dose curve at least 0.9, where 1 is the maximum; inactive = score below 0.9.

Read-out in this assay: Tissue Factor, F3 (gene 2152)
Nature of the assay: BSK_LPS_TissueFactor: BioMAP Diversity Plus: LPS Assay for Tissue Factor Biomarker Activity (AID 2283084). Conditions: primary human HUVEC with PBMC; actives raise or lower the signal. As to the method: BSK_LPS is a cell-based, multiplexed-readout assay that uses umbilical vein endothelium and peripheral blood mononuclear cells, a human vascular primary cell co-culture, with measurements taken at 24 hours after chemical dosing in a 96-well plate.BSK_LPS_TissueFactor is an assay component measured in the BSK_LPS assay. It measures CD142 Tissue Factor antibody related to regulation of gene expression using ELISA technology.Data from the assay component BSK_LPS_TissueFactor was analyzed into 1 assay endpoint. This assay endpoint, BSK_LPS_TissueFactor, was analyzed with bidirectional fitting relative to DMSO as the negative control and baseline of activity. Using a type of binding reporter, gain or loss-of-signal activity can be used to understand changes in the signaling as they relate to the gene F3. Furthermore, this assay endpoint can be referred to as a primary readout, because this assay has produced multiple assay endpoints where this one serves a signaling function. To generalize the intended target to other relatable targets, this assay endpoint is annotated to the cytokine intended target family, where the subfamily is coagulation factor.
The levels of cell surface (or secreted, indicated by the prefix "s") biomarker endpoints were measured by ELISA. Overt cytotoxicity to cells in confluent adherent cultures (all systems other than the BT system) was assessed by measuring total protein levels using sulforhodamine B (SRB) staining in parallel cultures at the time of biomarker measurements, indicated as SRB endpoints. For proliferation assays for adherent cell types, individual cell types are cultured at sub-confluence and relative cell numbers quantified by SRB staining at time points optimized for each system (48 h: 3C and CASM3C systems; 72 h: BT and HDF3CGF systems; 96 h: SAg system). SRB was performed by staining cells with 0.1% SRB after fixation with 10% TCA and reading wells at 560 nm.Viability and proliferation of PBMC (T cells) was quantified by Alamar Blue reduction for the SAg and BT systems. For PBMC viability (referred to as PBMC Cytotoxicity within the assay endpoint names), cells were plated (75,000/well in a 96-well plate) and then chemical samples added for 1 h before addition of activators, SEB and TSST-1 (20 ng/mL final concentration each). Cells were incubated for 90 h. Then, Alamar Blue (20 uL/well) (Invitrogen, Cat DAL1100) was added for 6 h, and the plates were read with a fluorescence microplate reader at 546/580 nm (excitation/emission). For PBMC proliferation, cells were plated and activated as above but incubated for only 16 h prior to addition of Alamar Blue. Plates were read after 6 h.
Turning to `CO[Si](C)(CCC(F)(F)C(F)(F)C(F)(F)C(F)(F)C(F)(F)C(F)(F)F)OC`, the result was inactive.
The same measure, in the same setting: the entry for `FC(F)(F)C(F)(F)C(F)(F)C(F)(F)C(F)(F)C(F)(F)CC[Si](Cl)(Cl)Cl` is “inactive”; for `C[C@]12CC[C@H]3C(=CCc4cc(O)ccc43)[C@@H]1CCC2=O` it is “inactive”; for `NC(O)(C(F)(F)F)C(F)(F)F` it is “inactive”.
For `CC1=CC2C3C=CC(C3)C2C1C` (stereo not given), the outcome was inactive.
Still for that read-out and setting: the entry for `NC(=O)C(F)(F)C(F)(F)C(F)(F)C(F)(F)C(F)(F)C(F)(F)C(F)(F)F` is “inactive”; for `FC(F)(F)C(F)(F)C(F)(F)CC1CO1` (stereo not given) it is “inactive”.
Turning to `C[Si](Cl)(Cl)CCC(F)(F)C(F)(F)C(F)(F)C(F)(F)C(F)(F)C(F)(F)F`, the result was inactive.
On the same count and under the same terms, the entry for `O=C(O)C(F)(F)C(F)(F)C(F)(F)OC(F)(F)F` is “inactive”; for `O=S(=O)(O)CCC(F)(F)C(F)(F)C(F)(F)C(F)(F)C(F)(F)C(F)(F)C(F)(F)C(F)(F)F` it is “inactive”.
In the case of `Cc1ccc(O)c(-n2nc3ccccc3n2)c1`, the outcome was inactive.
Turning to `O=C(O)C(F)(F)OC(F)(F)C(F)(F)OC(F)(F)C(F)(F)OC(F)(F)F`, the outcome was inactive.
As for `O=S(=O)(OCC(F)(F)F)C(F)(F)C(F)(F)C(F)(F)C(F)(F)F`, the result was inactive and the AC50 is 9.88 µM (active).
As for `O=S(=O)(Cl)C(F)(F)C(F)(F)C(F)(F)C(F)(F)C(F)(F)C(F)(F)C(F)(F)C(F)(F)F`, the result was inactive.
In the case of `O=C(F)C1(F)C(F)(F)C(F)(F)C(F)(F)C(F)(F)C1(F)F`, the result was inactive.
Consider `OCCCC(F)(F)C(F)(F)C(F)(F)C(F)(F)C(F)(F)C(F)(F)C(F)(F)C(F)(F)F`, for which the AC50 was 39.3 µM (active) and 23.2 µM (active).
For `Brc1nc2ccccc2s1`, the outcome was inactive.
`CCN(CCO)S(=O)(=O)C(F)(F)C(F)(F)C(F)(F)C(F)(F)C(F)(F)C(F)(F)C(F)(F)C(F)(F)F`: the AC50 is 10.8 µM (active) and 15 µM (active).
Regarding `O=C(O)C(F)(F)C(F)(F)C(F)(F)C(=O)O`, the outcome was inactive.
Same read-out and setting: the result for `O=C(O)CCC(F)(F)C(F)(F)C(F)(F)F` reads “inactive”.
As to `CC(C)CCCC(C)CCO` (stereo not given), the result was inactive.
Take `O=C1c2c(O)ccc(Nc3ccc(CCO)cc3)c2C(=O)c2c([N+](=O)[O-])ccc(O)c21`: the AC50 was 3.97 µM (active).
For `O=C(O)C(F)(F)C(F)(F)C(F)(F)OC(F)(C(F)(F)F)C(F)(F)F`, the outcome was inactive.
With `C=CC(=O)OCCC(F)(F)C(F)(F)C(F)(F)C(F)(F)F`, the AC50 was 30 µM (active) and the outcome was inactive.
On to `CCN=C1C=CC(=C(c2ccc(N(CC)CC)cc2)c2ccc(N(CC)CC)cc2)c2ccccc21`, for which the half-maximal activity concentration (AC50) was 1.6 µM (active) and 1.55 µM (active).
On to `O=C=Nc1cccc2c(N=C=O)cccc12`, for which the outcome was inactive.
The same measure, in the same setting: the result for `CC(C)(C)c1cc(CCC(=O)NCCCCCCNC(=O)CCc2cc(C(C)(C)C)c(O)c(C(C)(C)C)c2)cc(C(C)(C)C)c1O` reads “inactive”; that for `CCN(CC)c1ccc(C=O)c(O)c1`, “inactive”.
Regarding `O=S(=O)(O)CCC(F)(F)C(F)(F)C(F)(F)C(F)(F)F`, the result was inactive.
Same read-out and setting: the entry for `O=C(c1ccccc1)c1ccc(O)cc1O` is “inactive”.
Turning to `O=C(Cl)C(F)(F)C(F)(F)C(F)(F)C(F)(F)C(F)(F)C(F)(F)F`, the outcome was inactive.
With `Cc1cc(C)c(O)c(C(C)(C)C)c1`, the half-maximal activity concentration (AC50) is 30.8 µM (active).
Still for that read-out and setting: the figure for `Cc1cc(O)c(C(C)(C)C)cc1C(C)(C)C` is 5.3 µM (active).
Consider `OCC(F)(F)C(F)(F)C(F)(F)C(F)(F)C(F)(F)C(F)(F)C(F)(F)C(F)(F)CO`, for which the outcome was inactive.
Consider `O=C(O)C(F)(F)C(F)(F)C(F)(F)C(F)(F)C(F)(F)C(F)(F)C(F)F`, for which the outcome was inactive.
As to `NC(=O)C(F)(F)C(F)(F)C(F)(F)C(F)F`, the outcome was inactive.
Regarding `OC(O)C(F)(F)C(F)(F)F`, the result was inactive.
As for `Cc1ccc(S(=O)(=O)C(I)I)cc1`, the AC50 was 3.07 µM (active).

The values are drawn from PubChem BioAssay (EPA / NIEHS).
